Screening data (PubChem)
Rows were chosen to be rich in hits. Some 2.1% of all compounds tested hit in one or more screens of this group.
PvdQ acylase – P. aeruginosa PvdQ acylase inhibition; purified PvdQ acylase, fluorescence plate reader; inhibition, % at 10 µM; 0.063% of 340,000 active; in the data active = inhibition above about 30%, passing the limit was not always enough; inconclusive = no clear call, values can overlap the other calls;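 also: 0% = vehicle neutral wells and 100% = reference inhibitor wells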
ERAP1 inh – inhibitors of human ERAP1 aminopeptidase | Q9NZ08 | recombinant ERAP1, Leu-AMC fluorescence, 60 min | inhibition, % at 10.7 µM | 0.15% of 340,000 active;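 active = mean replicate inhibition of at least 30%, or all replicates individually reaching that 30% level; inactive = mean below 30% and not every replicate reaching it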;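 also: 0% = neutral control wells and 100% = L-leucinethiol positive control wells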
Target sequence (Q9NZ08 whole entry, looked up): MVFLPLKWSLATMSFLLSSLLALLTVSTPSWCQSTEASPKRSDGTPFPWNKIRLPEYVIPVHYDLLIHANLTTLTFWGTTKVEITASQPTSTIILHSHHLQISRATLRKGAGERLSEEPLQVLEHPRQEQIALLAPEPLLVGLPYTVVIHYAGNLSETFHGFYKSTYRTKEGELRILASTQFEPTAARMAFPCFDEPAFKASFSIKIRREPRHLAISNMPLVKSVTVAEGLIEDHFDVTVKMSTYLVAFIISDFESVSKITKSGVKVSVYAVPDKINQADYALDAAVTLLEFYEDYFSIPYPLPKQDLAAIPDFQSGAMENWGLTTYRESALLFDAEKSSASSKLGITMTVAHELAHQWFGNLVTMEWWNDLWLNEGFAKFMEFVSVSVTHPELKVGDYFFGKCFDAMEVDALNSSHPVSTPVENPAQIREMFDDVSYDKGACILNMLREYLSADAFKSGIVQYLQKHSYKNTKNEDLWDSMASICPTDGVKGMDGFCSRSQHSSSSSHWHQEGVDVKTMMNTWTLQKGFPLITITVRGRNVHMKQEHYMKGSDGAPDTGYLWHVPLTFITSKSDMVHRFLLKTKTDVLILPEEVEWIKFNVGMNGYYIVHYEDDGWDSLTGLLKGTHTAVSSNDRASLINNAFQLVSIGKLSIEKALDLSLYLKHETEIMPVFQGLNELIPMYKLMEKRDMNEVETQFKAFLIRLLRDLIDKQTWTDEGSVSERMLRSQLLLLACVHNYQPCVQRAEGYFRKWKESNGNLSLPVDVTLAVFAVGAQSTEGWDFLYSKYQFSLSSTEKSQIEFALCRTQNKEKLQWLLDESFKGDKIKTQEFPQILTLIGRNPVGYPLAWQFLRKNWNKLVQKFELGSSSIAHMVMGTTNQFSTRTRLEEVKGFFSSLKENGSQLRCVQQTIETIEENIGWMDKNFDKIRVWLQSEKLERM
ARNT-TACC3 inh – disruptors of human ARNT/TACC3 interaction; AlphaScreen His-ARNT PAS-B/GST-TACC3 binding, luminescence; TACC3 fragment carries E629A point mutation; Q9Y6A5; AID 623870; 0.66% of 390,000 active; inhibition, % at 9.99 µM;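 active = mean inhibition of replicates at least 50% and at least half of replicates each reaching 50%; inconclusive = half or more replicates reach 50% but mean below 50%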;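 also: 0% = complete ARNT plus TACC3 wells and 100% = ARNT alone without TACC3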
rRNA inh HTS – selective bacterial rRNA inhibition in E. coli | E. coli WT GFP vs humanized-ribosome RFP mutants, fluorescence, 24 h; active compounds read low; DMSO median 0, no signal -100 | GFP signal change (wild-type ribosome), % (no concentration beside the values) | 1.6% of 350,000 active | AID 720706;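 active = significant combined selectivity score with lowered wild-type GFP, culture density cut under 30%, mutant RFP and density less affected; inactive = any of these conditions unmet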
F508del corr – CFTR F508del correction in bronchial cells; CFBE cells, YFP halide quenching; stimulated with forskolin plus potentiator P3; % fluorescence drop versus neutral controls; activity (quench increase), % at 7.58 µM; 0.36% of 350,000 active; AID 720511;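 active = mean added fluorescence quench of at least 8% versus neutral control, with both replicates also reaching 8%; inconclusive = only one of the mean or replicate conditions met; inactive = mean below 8% and not both replicates reaching 8%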;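 also: cells transiently co-express mutant CFTR-F508del with the halide-sensitive YFP; corrector assay measuring rescue of mutant channel to the surface after 24 h compound exposure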
* marks the source's active call; other numbers are inactive results; ? = inconclusive; nt = no result given; ! = not confirmed by another sample.

SMILES | PvdQ acylase | ERAP1 inh | ARNT-TACC3 inh | rRNA inh HTS | F508del corr
O=C(C[C@@H]1C=C[C@H](NC(=O)c2ccncc2)[C@H](CO)O1)Nc1ccccc1 | nt | 1 | nt | 1 | 0
c1ccc(-c2cc3nc(NCC4CC4)nc(NCC4CCCCC4)c3s2)cc1 | nt | 0 | nt | -20 | -1
O=C(CSc1nc(C2CCCCC2)nc2ccccc12)N1CCCC1 | -8 | 22 | nt | -18* | 0
COCc1nnc(NC(=O)c2ccc(S(=O)(=O)N3CCCCCC3)cc2)o1 | -16 | nt | 36 | nt | nt
CC1=C(O)C(=O)OC1c1c(Cl)cccc1Cl (stereo not given) | -3 | 2 | -3 | -29* | 0
O=C(N/N=C/c1cnc(N2CCCCC2)s1)c1ccc(C(F)(F)F)cc1 | -4 | -3 | 3 | 16 | -1
Cc1nc(-c2ccccn2)nc(SCC(=O)c2ccccc2)c1Cl | -6 | 0 | -2 | -23* | 0
C[C@@H]1CN([C@@H](C)CO)C(=O)Cc2cc(N(C)C)ccc2O[C@@H]1CN(C)Cc1ccccc1 | nt | 1 | 0 | -1 | 10*
CCn1nc(C(=O)Nc2nc(-c3ccccn3)cs2)c2ccccc2c1=O | 7 | 0 | 17 | 14 | 5
O=C(COC(=O)CCC(=O)c1ccc(F)cc1)NCc1ccccc1Cl | -10 | -2 | -8 | -30* | -5
CCOc1ccc(-c2nnc3n2N=C(c2ccc(OC)cc2)CS3)cc1 | -9 | nt | -8 | nt | nt
Cc1noc(C)c1S(=O)(=O)Nc1ccc2c(c1)C(=O)N([C@@H](C)CO)C[C@H](C)[C@H](CN(C)Cc1ccc(C(F)(F)F)cc1)O2 | nt | -2 | 7 | -3 | -2
O=C(O)[C@@H]1[C@@H](CO)[C@@H]2Cn3c(ccc(-c4cncnc4)c3=O)[C@@H]2N1C(=O)C1CCC1 | nt | -1 | 2 | 1 | -1
Cc1cc(Br)ccc1NC(=O)CN(C)C(=O)Cn1c(=O)cnc2ccccc21 | -1 | 38* | 1 | 5 | -1
COc1cccc(NS(=O)(=O)c2ccc3c(c2)N(C(C)=O)CCS3)c1 | -7 | 0 | 5 | 0 | -4
O=C(N[C@H]1CC[C@H](CCNS(=O)(=O)c2ccc(Cl)cc2)O[C@@H]1CO)c1cccc(F)c1 | nt | 2 | -6 | -25*! | 2
O=C(NCCCN1CCCC1=O)c1cc(-c2ccc(F)cc2)nc2ccccc12 | 13 | -4 | 7 | -20* | 5
CC(C)NC(=O)C1C(c2ccc(C(F)(F)F)cc2)=Nc2ccccc2N1C(=O)c1ccco1 (stereo not given) | nt | 44* | nt | -12 | -3
Cc1cc(Oc2ccc(Cl)cc2)nc(-c2ccccn2)n1 | -18 | 0 | 11 | -33* | -2
O=C(O)c1ccccc1NS(=O)(=O)c1cccc(-n2sc3ccccc3c2=O)c1 | -13 | 99* | -4 | 1 | 2
C[C@H]1CN([C@@H](C)CO)C(=O)c2cccc(NS(=O)(=O)c3ccccc3)c2O[C@H]1CN(C)C(=O)NC1CCCCC1 | nt | -1 | -5 | 3 | 0
CC(C)Cn1c(SC(C)C(=O)Nc2ccc3c(c2)OCCO3)nc2ccccc2c1=O (stereo not given) | -3 | nt | -5 | nt | nt
CCCCOc1ccc(/C=C/C(=O)NCCc2nc3ccccc3[nH]2)cc1 | -11 | 1 | 0 | 2 | nt
O=c1[nH]c(Nc2ccccc2)cc2cc(Br)ccc12 | -9 | 4 | 35 | -6 | -1
C[C@H]1CN([C@@H](C)CO)C(=O)c2cccc(NS(=O)(=O)c3cn(C)cn3)c2O[C@H]1CN(C)C(=O)Nc1ccc(F)cc1 | nt | -2 | -1 | 0 | 0
SMILES | PvdQ acylase | ERAP1 inh | ARNT-TACC3 inh | rRNA inh HTS | F508del corr
C[C@@H]1CN([C@@H](C)CO)C(=O)c2cc(C#CCN(C)C)cnc2O[C@@H]1CN(C)C(=O)c1cnccn1 | nt | nt | nt | 3 | -1
COC1=C(N)C(=O)c2nc(-c3nc(C(=O)O)c(C)c(-c4ccc(OC)c(OC)c4O)c3N)ccc2C1=O | 8 | nt | 65* | nt | nt
CCOC(=O)c1nnn(CC(=O)Nc2ccccc2)c1C(=O)OCC | -8 | 43* | 2 | 6 | nt
COc1cccc2cc(-c3ccnc(N)n3)oc12 | 0 | 3 | -1 | -32* | 1
O=C(Nc1ccccc1)N1CCCCN2[C@H](CO)[C@H](c3ccc(C#Cc4ccccc4)cc3)[C@H]2C1 | nt | 3 | 19 | -55 | -7
COc1ccc2c3c([nH]c2c1)[C@@H](CO)N(S(=O)(=O)c1cn(C)cn1)CC31CCN(CC2CCCCC2)CC1 | nt | -6 | nt | 4 | 8.6*
OC1CCN(c2c3c(nc4cc(-c5cccc(F)c5)nn24)CCCC3)CC1 | 3 | 0 | -6 | -19* | 4
CC(C)(C)N(Cc1ccccc1)C(=O)CN1C(=O)c2ccccc2C1=O | 5 | 0 | -3 | 4 | 1
C[C@@H]1CN([C@H](C)CO)C(=O)c2cc(NS(=O)(=O)c3cn(C)cn3)ccc2O[C@@H](C)CCCCO[C@H]1CN(C)C(=O)Nc1ccc(F)cc1 | nt | 0 | -1 | -1 | 1
O=C(COc1ccc(F)cc1Cl)Nc1cccc(S(=O)(=O)N2CCCCCC2)c1 | 8 | 0 | -5 | 0 | 8.8*
C/C(=N\NC(=O)COc1ccccc1-c1ccccc1)c1cccnc1 | -14 | -5 | 7 | -40* | -2
Nc1cc(Cl)nc(N/N=C/c2c(O)ccc3ccccc23)n1 | 10 | 1 | 0 | -20* | 1
COc1cc2c(c(OC)c1OC)-c1c(cc3c(c1OC)OCO3)[C@@H](OC(C)=O)[C@H](C)[C@H](C)C2 | -8 | 5 | -3 | -42* | 3
CCOc1ccc(-c2cc(C(=O)N3CCN(c4ccccn4)CC3)c3ccccc3n2)cc1 | -4 | 0 | -3 | 8 | 12*
Cc1ncc(CO)c(/C=N/N=C/c2ccccc2O)c1O | 6 | nt | -5 | nt | nt
C[C@H](CO)N1C[C@H](C)[C@H](CN(C)C(=O)CC2CC2)Oc2cc(-c3cccnc3)ccc2S1(=O)=O | nt | -5 | -1 | -1 | 1
CC(=O)Nc1cccc(Oc2nc(-c3ccccn3)nc3ccccc23)c1 | 8 | nt | 48* | -10 | 1
C=CCn1c(SCC(=O)NC23CC4CC(CC(C4)C2)C3)nc2cc(C(=O)O)ccc2c1=O | -14 | 2 | -12 | -23* | 5
CCC(=O)N[C@H]1C=C[C@H](CC(=O)NCc2ccc(OC)cc2)O[C@@H]1CO | nt | 1 | -16 | 3 | -2
Cc1ccc(O)c(C2=NNC(c3ccc(Cl)cc3)C2)c1 (stereo not given) | -2 | -1 | 6 | -42 | 7
COc1cc(C)ccc1S(=O)(=O)N1CCN(C23CC4CC(CC(C4)C2)C3)CC1 | -13 | 0 | 11 | -32* | 1
Cc1noc(C)c1S(=O)(=O)N(C)C[C@@H]1Oc2ccc(NS(=O)(=O)c3ccc(F)cc3)cc2CC(=O)N([C@H](C)CO)C[C@H]1C | nt | -2 | nt | 1 | -1
Cc1ccc(S(=O)(=O)N(C)C[C@@H]2OCCCC[C@@H](C)Oc3ccc(NC(=O)NC(C)C)cc3C(=O)N([C@@H](C)CO)C[C@@H]2C)cc1 | nt | 1 | -1 | -3 | -1
Cc1oc2ccc(O)cc2c1C(=O)c1ccc(Br)cc1 | -18 | -1 | -6 | -23* | 1
Nc1ccc2nc(-c3ccccc3)[nH]c2c1 | -3 | nt | -2 | nt | nt
C[N+]1(CC(O)c2ccccc2)CCCCCC1 (stereo not given) | -7 | 43* | -3 | -4 | -8
